What all share (assay): DAPPL (digital affinity profiling via proximity ligation, sequencing); 10 mM Tris-HCl pH 7.5, 50 mM NaCl, 1 mM DTT, 4% glycerol, room temperature, 30 min; GST-TFs on glutathione beads, 16-mer random dsDNA library, 0.1% formaldehyde crosslink after washing; high values mean tight binding
For one experiment, the target named is T1, FEV (Homo sapiens, UniProt Q99581 1-238).
T1 sequence: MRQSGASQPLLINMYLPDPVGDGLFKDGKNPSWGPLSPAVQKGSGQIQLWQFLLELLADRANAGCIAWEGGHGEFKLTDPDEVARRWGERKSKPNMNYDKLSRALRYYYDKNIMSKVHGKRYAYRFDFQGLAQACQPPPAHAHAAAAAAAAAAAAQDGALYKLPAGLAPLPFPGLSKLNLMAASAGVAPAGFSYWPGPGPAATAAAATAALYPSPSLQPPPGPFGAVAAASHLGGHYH
Particulars: protein: recombinant; tags: N-terminal GST; dsDNA, one strand shown. The procedure, abridged: (§1)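 Binding signal is each hexamer's read frequency for a factor divided by its frequency in the tag-only sample. The factors were GST-fused human transcription factors from yeast, captured on glutathione beads, DNA-barcoded and pooled with that sample. Pools were incubated with 200 nmole of a random double-stranded 16-mer DNA library in Tris/NaCl/DTT/glycerol buffer at room temperature for 30 min, then washed, crosslinked with 0.1% formaldehyde, proximity-ligated with BsaI/T4 ligase (1 h, 37 °C), PCR-amplified and sequenced on an Illumina NextSeq500.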

The next experiment has as its target ETV5 (Homo sapiens, UniProt P41161 1-510). Particulars: protein: recombinant; tags: N-terminal GST; dsDNA, one strand shown. The procedure, abridged: as §1
For a further experiment, the target named is HSF1 (Homo sapiens, UniProt Q00613 1-529). Particulars: protein: recombinant; tags: N-terminal GST; chain copies: 3; dsDNA, one strand shown. In a few lines: as §1
Chain of HSF1 (Q00613 whole entry): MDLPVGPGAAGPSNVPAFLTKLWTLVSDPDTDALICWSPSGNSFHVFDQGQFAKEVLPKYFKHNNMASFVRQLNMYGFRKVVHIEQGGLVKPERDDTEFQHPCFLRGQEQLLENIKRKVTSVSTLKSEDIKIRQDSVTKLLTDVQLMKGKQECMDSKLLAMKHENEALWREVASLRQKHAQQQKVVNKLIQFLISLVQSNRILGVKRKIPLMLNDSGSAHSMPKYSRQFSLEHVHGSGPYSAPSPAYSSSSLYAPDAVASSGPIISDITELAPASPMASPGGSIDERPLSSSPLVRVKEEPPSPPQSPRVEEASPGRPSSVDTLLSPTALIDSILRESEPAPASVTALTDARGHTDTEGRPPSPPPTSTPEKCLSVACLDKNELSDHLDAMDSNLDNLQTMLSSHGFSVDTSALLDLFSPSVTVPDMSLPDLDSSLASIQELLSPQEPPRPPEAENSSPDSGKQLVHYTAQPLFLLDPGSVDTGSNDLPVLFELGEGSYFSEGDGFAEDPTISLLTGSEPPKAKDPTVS
Another experiment deals with T2, SPIC (Homo sapiens, UniProt Q8N5J4 1-248).
T2 sequence: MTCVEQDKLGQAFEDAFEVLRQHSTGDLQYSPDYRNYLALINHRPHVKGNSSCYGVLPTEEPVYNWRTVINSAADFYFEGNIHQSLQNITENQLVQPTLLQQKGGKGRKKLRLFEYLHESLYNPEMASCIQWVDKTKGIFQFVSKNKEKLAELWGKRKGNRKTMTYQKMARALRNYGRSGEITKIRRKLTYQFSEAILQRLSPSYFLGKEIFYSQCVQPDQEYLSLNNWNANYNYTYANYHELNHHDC
The following applies: protein: recombinant; tags: N-terminal GST; dsDNA, one strand shown. The procedure, abridged:
as §1

For the next experiment, the target named is ELF4 (Homo sapiens, UniProt Q99607 1-663). The following applies: protein: recombinant; tags: N-terminal GST; dsDNA, one strand shown. The procedure, abridged: as §1
Chain of ELF4 (Q99607 whole entry): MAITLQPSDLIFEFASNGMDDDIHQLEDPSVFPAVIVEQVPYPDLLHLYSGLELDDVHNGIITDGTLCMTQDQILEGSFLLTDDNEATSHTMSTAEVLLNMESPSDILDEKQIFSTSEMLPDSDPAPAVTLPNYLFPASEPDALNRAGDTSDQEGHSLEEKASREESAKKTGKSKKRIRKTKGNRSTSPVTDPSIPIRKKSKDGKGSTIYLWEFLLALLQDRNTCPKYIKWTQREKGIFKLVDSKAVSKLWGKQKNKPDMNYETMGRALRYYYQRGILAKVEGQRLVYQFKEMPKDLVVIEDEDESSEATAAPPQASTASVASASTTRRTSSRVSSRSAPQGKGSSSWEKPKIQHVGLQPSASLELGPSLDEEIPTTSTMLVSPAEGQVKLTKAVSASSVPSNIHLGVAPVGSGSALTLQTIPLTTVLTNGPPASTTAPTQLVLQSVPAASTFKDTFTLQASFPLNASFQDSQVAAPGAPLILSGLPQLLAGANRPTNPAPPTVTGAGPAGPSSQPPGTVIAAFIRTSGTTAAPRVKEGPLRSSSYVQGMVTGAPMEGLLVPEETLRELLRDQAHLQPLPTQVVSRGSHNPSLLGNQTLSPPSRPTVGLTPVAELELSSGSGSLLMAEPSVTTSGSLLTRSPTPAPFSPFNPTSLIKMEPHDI
The target of the next experiment is T3, ELK4 (Homo sapiens, UniProt P28324-2 1-405).
T3 sequence: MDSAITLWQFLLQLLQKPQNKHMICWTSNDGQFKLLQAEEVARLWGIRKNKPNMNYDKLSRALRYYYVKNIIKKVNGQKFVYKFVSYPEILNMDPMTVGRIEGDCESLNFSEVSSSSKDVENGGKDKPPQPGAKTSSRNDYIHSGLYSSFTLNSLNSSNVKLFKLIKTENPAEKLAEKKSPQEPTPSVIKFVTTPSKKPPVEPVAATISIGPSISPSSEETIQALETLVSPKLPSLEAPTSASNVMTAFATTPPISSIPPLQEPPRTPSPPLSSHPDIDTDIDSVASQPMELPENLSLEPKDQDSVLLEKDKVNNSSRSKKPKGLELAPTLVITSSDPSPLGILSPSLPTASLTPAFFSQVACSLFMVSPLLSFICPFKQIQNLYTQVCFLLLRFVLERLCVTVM
The following applies: protein: recombinant; tags: N-terminal GST; dsDNA, one strand shown. In a few lines:
as §1

In the next experiment the target is T4, ETV2 (Homo sapiens, UniProt O00321 1-342).
T4 sequence: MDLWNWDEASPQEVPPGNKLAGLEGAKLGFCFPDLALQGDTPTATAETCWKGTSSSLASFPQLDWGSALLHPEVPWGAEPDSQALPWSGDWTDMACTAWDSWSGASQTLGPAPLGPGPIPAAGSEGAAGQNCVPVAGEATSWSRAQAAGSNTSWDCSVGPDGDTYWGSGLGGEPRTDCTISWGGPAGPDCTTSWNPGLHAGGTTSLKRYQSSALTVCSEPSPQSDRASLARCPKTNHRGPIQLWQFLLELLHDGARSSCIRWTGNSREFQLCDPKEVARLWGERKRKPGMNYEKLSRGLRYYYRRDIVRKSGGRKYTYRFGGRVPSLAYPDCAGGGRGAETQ
Particulars: protein: recombinant; tags: N-terminal GST; dsDNA, one strand shown. In a few lines:
as §1

The target of another experiment is T5, ELF3 (Homo sapiens, UniProt P78545 1-371).
T5 sequence: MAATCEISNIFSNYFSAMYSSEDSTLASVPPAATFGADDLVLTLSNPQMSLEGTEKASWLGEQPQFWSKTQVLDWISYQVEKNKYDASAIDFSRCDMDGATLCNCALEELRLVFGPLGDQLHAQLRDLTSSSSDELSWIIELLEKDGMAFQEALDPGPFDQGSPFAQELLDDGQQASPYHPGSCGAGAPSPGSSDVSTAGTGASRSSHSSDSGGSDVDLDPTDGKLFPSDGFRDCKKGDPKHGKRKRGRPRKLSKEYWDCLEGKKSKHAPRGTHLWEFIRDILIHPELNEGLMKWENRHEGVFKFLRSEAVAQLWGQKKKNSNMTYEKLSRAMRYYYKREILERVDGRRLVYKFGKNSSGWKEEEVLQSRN
The following applies: protein: recombinant; tags: N-terminal GST; dsDNA, one strand shown. The procedure, abridged: as §1

The target in the next experiment is CRX (Homo sapiens, UniProt O43186 1-299). Particulars: protein: recombinant; tags: N-terminal GST; dsDNA, one strand shown. In a few lines: as §1
Chain of CRX (O43186 whole entry): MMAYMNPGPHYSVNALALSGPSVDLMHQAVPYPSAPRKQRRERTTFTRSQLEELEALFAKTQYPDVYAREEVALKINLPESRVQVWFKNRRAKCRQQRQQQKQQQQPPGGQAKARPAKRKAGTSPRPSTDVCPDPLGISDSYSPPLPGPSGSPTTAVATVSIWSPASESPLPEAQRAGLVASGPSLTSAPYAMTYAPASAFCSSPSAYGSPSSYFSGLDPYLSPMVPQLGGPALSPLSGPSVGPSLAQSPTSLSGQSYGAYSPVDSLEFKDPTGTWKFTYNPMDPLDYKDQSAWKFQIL
For the next experiment, the target named is ETV1 (Homo sapiens, UniProt P50549 1-477). The following applies: protein: recombinant; tags: N-terminal GST; dsDNA, one strand shown. In a few lines:
as §1

Another experiment has as its target T6, ERF (Homo sapiens, UniProt P50548 1-548).
T6 sequence: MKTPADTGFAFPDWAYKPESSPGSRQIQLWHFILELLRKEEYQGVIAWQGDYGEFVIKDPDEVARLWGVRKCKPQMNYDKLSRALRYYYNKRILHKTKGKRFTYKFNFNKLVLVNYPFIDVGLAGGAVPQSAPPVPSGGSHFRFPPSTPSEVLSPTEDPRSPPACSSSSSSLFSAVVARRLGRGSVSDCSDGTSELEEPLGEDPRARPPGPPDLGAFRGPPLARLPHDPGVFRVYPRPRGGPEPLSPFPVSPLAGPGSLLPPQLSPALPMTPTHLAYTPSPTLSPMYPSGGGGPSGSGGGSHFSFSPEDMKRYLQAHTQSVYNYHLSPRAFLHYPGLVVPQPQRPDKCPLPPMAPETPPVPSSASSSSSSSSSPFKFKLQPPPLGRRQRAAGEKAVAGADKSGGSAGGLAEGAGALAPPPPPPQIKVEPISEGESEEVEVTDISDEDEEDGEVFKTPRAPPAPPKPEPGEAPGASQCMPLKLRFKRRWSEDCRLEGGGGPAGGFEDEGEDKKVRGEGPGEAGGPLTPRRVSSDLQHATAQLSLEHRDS
Particulars: protein: recombinant; tags: N-terminal GST; dsDNA, one strand shown. The procedure, abridged:
as §1

The target in another experiment is T7, ETV3L (Homo sapiens, UniProt Q6ZN32 1-361).
T7 sequence: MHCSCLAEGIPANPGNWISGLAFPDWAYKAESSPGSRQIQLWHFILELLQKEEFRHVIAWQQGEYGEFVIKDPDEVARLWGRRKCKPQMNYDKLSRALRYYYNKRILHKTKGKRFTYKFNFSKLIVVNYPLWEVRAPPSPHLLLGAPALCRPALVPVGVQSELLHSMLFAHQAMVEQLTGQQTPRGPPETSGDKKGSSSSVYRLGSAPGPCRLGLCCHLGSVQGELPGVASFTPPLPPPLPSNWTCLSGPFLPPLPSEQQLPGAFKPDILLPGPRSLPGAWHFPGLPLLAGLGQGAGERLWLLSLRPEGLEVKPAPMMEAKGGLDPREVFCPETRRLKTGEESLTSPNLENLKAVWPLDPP
The following applies: protein: recombinant; tags: N-terminal GST; dsDNA, one strand shown. The procedure, abridged:
as §1

The target of a further experiment is T8, ETS2 (Homo sapiens, UniProt P15036 1-469).
T8 sequence: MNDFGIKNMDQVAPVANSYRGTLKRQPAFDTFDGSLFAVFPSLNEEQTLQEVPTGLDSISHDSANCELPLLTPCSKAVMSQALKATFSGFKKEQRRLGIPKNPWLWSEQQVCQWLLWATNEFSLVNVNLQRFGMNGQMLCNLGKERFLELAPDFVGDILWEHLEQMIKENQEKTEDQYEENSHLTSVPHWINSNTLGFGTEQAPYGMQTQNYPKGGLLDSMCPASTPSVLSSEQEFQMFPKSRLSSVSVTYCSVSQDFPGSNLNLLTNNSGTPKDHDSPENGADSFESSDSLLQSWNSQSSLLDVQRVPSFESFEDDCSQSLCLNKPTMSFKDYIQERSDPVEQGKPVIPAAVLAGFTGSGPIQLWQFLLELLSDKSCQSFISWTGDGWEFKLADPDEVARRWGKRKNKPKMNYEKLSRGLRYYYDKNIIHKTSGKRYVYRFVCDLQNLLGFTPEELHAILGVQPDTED
Particulars: protein: recombinant; tags: N-terminal GST; dsDNA, one strand shown. In a few lines: as §1

The next experiment has as its target T9, SPDEF (Homo sapiens, UniProt O95238 1-335).
T9 sequence: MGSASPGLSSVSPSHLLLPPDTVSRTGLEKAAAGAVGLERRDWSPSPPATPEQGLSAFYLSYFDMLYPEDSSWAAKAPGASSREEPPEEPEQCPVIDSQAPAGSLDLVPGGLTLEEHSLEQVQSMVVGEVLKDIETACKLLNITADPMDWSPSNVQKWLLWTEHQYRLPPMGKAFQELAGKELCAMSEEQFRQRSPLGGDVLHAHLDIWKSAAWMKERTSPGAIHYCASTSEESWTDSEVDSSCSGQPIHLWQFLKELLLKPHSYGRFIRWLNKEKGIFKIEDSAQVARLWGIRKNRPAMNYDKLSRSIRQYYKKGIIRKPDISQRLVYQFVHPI
Particulars: protein: recombinant; tags: N-terminal GST; dsDNA, one strand shown. The procedure, abridged: as §1

The target in a further experiment is T10, ETV7 (Homo sapiens, UniProt Q9Y603 1-341).
T10 sequence: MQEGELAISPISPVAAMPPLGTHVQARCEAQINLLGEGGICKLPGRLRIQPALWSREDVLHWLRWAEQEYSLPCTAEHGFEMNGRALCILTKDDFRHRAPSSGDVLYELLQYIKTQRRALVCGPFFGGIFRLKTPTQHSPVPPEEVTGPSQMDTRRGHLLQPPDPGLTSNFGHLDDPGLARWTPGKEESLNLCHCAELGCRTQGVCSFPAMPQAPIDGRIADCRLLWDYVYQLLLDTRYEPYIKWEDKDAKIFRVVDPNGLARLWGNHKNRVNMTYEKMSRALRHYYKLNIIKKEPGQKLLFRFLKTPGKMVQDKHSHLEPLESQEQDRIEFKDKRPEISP
Particulars: protein: recombinant; tags: N-terminal GST; dsDNA, one strand shown. In a few lines:
as §1

Another experiment addresses T11, ELF5 (Homo sapiens, UniProt Q9UKW6-2 1-255).
T11 sequence: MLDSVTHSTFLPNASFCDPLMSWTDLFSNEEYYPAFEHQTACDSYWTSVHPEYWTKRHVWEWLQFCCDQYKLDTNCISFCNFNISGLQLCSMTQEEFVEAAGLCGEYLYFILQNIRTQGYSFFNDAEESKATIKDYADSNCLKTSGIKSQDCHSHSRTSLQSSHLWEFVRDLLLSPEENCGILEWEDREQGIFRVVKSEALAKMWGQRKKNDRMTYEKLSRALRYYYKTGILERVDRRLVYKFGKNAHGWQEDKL
Particulars: protein: recombinant; tags: N-terminal GST; dsDNA, one strand shown. The procedure, abridged: as §1

The target of a further experiment is T12, ETV3 (Homo sapiens, UniProt P41162-2 1-143).
T12 sequence: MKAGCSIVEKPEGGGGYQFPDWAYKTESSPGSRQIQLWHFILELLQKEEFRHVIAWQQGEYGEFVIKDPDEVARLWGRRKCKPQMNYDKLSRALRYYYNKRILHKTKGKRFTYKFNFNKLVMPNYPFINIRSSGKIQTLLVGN
The following applies: protein: recombinant; tags: N-terminal GST; dsDNA, one strand shown. In a few lines:
as §1

The target in the next experiment is ETV6 (Homo sapiens, UniProt P41212 1-452). The following applies: protein: recombinant; tags: N-terminal GST; dsDNA, one strand shown. In a few lines:
as §1

Chain of ETV6 (P41212 whole entry): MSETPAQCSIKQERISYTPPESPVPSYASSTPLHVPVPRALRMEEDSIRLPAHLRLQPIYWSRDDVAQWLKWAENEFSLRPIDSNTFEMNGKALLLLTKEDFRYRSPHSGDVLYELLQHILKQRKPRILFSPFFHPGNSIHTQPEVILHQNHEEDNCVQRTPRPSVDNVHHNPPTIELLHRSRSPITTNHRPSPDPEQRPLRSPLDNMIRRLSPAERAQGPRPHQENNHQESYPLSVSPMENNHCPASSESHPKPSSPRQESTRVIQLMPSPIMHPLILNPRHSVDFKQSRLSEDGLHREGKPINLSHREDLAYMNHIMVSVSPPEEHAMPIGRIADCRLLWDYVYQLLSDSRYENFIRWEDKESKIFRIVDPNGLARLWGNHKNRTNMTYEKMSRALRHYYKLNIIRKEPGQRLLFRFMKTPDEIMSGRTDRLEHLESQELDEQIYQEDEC
Chain of ETV5 (P41161 whole entry): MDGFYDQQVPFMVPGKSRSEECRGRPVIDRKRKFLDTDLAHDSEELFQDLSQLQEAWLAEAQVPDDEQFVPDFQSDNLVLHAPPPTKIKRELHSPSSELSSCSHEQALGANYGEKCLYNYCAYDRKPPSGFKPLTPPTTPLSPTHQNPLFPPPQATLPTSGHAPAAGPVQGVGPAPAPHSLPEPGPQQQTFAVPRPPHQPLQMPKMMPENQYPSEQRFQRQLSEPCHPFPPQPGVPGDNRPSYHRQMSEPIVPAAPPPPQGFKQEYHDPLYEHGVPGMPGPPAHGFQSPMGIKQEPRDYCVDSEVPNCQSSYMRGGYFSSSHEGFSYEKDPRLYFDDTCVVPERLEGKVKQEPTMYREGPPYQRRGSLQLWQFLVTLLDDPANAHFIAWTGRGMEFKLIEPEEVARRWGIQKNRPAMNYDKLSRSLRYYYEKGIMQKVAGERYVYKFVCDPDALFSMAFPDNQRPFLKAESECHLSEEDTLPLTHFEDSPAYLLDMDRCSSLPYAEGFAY
Chain of ETV1 (P50549 whole entry): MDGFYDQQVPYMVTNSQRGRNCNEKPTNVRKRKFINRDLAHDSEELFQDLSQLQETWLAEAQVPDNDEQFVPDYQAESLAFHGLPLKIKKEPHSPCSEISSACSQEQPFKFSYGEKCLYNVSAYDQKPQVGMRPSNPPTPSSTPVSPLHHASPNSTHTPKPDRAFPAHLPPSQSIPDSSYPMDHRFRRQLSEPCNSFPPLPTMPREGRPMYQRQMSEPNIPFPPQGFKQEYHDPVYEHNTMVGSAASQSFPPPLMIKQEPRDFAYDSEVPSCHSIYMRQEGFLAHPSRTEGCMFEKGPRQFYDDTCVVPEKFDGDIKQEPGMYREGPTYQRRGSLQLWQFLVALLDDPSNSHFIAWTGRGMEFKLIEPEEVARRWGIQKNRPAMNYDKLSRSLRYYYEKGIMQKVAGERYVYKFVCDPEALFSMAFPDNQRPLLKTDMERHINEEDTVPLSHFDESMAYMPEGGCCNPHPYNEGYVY

For TCCGTA, the binding signal with FEV is 1.43 fold enrichment (6-mer frequency, TF over GST control); with ETV5 it was 1.62 fold enrichment (6-mer frequency, TF over GST control); with HSF1, 1.1 fold enrichment (6-mer frequency, TF over GST control); in the experiment with SPIC, 1.56 fold enrichment (6-mer frequency, TF over GST control); in the experiment with ELF4 it was 1.47 fold enrichment (6-mer frequency, TF over GST control); with ELK4, 1.6 fold enrichment (6-mer frequency, TF over GST control). Also, the binding signal with ETV2 was 1.63 fold enrichment (6-mer frequency, TF over GST control); with ELF3 it was 1.47 fold enrichment (6-mer frequency, TF over GST control); with CRX, 1.21 fold enrichment (6-mer frequency, TF over GST control); in the experiment with ETV1 it was 1.47 fold enrichment (6-mer frequency, TF over GST control); with ERF, 1.43 fold enrichment (6-mer frequency, TF over GST control); in the experiment with ETV3L, 1.53 fold enrichment (6-mer frequency, TF over GST control). The binding signal in the experiment with ETS2 was 1.57 fold enrichment (6-mer frequency, TF over GST control); with SPDEF it was 1.79 fold enrichment (6-mer frequency, TF over GST control); with ETV7, 1.37 fold enrichment (6-mer frequency, TF over GST control); with ELF5 it was 2.03 fold enrichment (6-mer frequency, TF over GST control); in the experiment with ETV3, 1.71 fold enrichment (6-mer frequency, TF over GST control); with ETV6 it was 1.54 fold enrichment (6-mer frequency, TF over GST control).

For the origin of these results see publication PMC7862700, “An all-to-all approach to the identification of sequence-specific readers for epigenetic DNA modifications on cytosine”.
